# This is a sample that favours compounds with a hit; in the whole collection about 2.5% have one here.
# Mcl-1 Bim block – inhibitors of Bim-Mcl-1 interaction, human | Q07820 | Bead-based flow cytometry, Bim peptide-Mcl-1 binding | inhibition, % at 10 µM | 0.1% of 190,000 active | AID 1009; in the data active = inhibition above about 40%;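 note: 0% = no compound tracer wells and 100% = peptide blocker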
# Target sequence (Q07820 whole entry, looked up): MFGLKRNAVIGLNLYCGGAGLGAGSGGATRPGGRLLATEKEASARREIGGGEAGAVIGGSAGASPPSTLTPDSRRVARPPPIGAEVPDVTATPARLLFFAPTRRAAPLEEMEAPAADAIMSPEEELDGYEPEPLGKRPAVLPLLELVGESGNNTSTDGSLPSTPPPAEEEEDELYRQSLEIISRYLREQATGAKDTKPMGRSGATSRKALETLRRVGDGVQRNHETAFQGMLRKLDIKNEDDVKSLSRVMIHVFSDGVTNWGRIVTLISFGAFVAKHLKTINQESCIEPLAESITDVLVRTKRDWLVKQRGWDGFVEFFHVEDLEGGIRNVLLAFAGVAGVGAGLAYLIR
# 14-3-3 Bad PPI – disrupts binding of bovine 14-3-3 zeta to phospho-Bad peptide; TR-FRET 14-3-3zeta/Dy647-pBad peptide displacement, 1 h; inhibition, % at 21.7 µM; 0.71% of 220,000 active;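 active = inhibition above about 70%, limit read from the data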;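 note: 0% = full 14-3-3 plus peptide FRET controls and 100% = background without 14-3-3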
# Target sequence (P63103 whole entry, looked up): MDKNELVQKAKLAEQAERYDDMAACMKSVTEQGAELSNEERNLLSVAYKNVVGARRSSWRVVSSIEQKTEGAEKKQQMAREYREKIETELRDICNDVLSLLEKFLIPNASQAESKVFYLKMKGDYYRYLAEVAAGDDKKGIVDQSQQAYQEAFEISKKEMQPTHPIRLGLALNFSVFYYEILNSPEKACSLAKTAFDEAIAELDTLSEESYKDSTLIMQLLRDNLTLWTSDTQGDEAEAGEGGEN
# Mcl1-Noxa inh – Mcl-1/Noxa interaction inhibition | Q07820 | TR-FRET Mcl-1/Noxa peptide binding, 2 h | inhibition, % at 21.7 µM | 1.5% of 220,000 active | AID 1022;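 active = compounds that cut the protein-peptide binding signal by more than 50% relative to plate controls in a single-dose test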;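 note: His-tagged Mcl-1 with rhodamine Noxa BH3 peptide and terbium anti-His antibody; 0% = Mcl-1 plus Noxa peptide wells and 100% = peptide-only wells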
# MCL1 BIM primary – inhibitors of human MCL1 binding to BIM-BH3 peptide; Q07820; GST-MCL1 / FITC-Bim-BH3 fluorescence polarization; inhibition, % at 10.9 µM; 0.68% of 320,000 active; AID 2057;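 active = inhibition above the mean inhibition of all tested compounds plus 3 SD, set per campaign, cut at about 40% in these data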;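 note: 0% = DMSO wells and 100% = unlabeled Bim-BH3 peptide control; higher means more loss of mP so more displacement of Bim peptide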
# Mcl1 Bid PPI – Mcl-1/Bid interaction inhibition; 0.97% of 220,000 active; TR-FRET Mcl-1/Bid-Dy647 peptide binding, 1536-well; inhibition, % at 21.7 µM; Q07820;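 active = compounds that cut the binding signal by more than half at the single screening dose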;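 note: His-tagged Mcl-1 with europium anti-His antibody binding Bid BH3 peptide; 0% = Mcl-1 plus peptide wells and 100% = peptide-only wells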
# * hit, by the source's call; nt = not tested or not shown; [ ] = remark or other dose.
SMILES,Mcl-1 Bim block,14-3-3 Bad PPI,Mcl1-Noxa inh,MCL1 BIM primary,Mcl1 Bid PPI
O=C(Cn1c(C(F)(F)F)nc2ccccc21)c1ccc(Br)cc1,0,0,-11,-4,-2
CC(C)CC1NC(=O)N(CC(=O)c2ccc3c(c2)OCCO3)C1=O (stereo not given),-1,-11,98*,-1,-4
COc1ccc(OC)c(CNc2ccc3c(c2)CCC3)c1,nt,nt,nt,12,nt
O=C1NC(=S)N(C(=O)c2ccc(F)cc2)/C1=C/c1ccccc1,-1,32,48,-185,3
CCOC(=O)c1ccc(S(=O)(=O)N2CCN(S(=O)(=O)CC)CC2)cc1,-7,6,-2,-7,5
O=[N+]([O-])c1ccc2n[nH]nc2c1,0,12,20,-1,7
CC1=NN(c2ccc(Br)cc2)C(=O)/C1=C/c1cccs1,5,nt,nt,8,nt
CCCCn1c(=NC(=O)c2ccco2)c(C(=O)OCC)cc2c(=O)n3ccccc3nc21,0,1,16,3,-25
CCn1ncc(C(=O)Nc2ccccc2C)c1C,-4,-2,-2,6,-17
COCCn1c(-c2ccc(C)cc2)nc2oc3cc(OC)ccc3c(=O)c2c1=O,nt,33,33,5,53*
Cc1cccc(C)c1OCC(=O)N/N=C/C=C/c1ccco1,-3,-19,8,3,-18
CCCC1C2C(=O)N(c3ccc(OC)cc3)C(=O)C2ON1c1ccccc1 (stereo not given),0,90*,-9,9,-12
NC(=S)N/N=C/c1cccc(O)c1O,0,-22,3,14,-63
CCn1nc([N+](=O)[O-])c(C(C#N)c2nc3cc(C(F)(F)F)ccc3s2)c(Cl)c1=O (stereo not given),4,nt,90*,6,36
CCCCN1CNC(=S)N(CCc2ccccc2)C1,-4,-8,3,8,-55
COc1ccc(N=Nc2ccc(O)c3ncccc23)cc1,nt,3,-2,11,73*
O=C(Nc1ccc(NC(=O)C2CC2)nc1)c1cccc(F)c1,-2,0,8,9,9
Cc1ccc(C(=O)OCC(=O)NCCNC(=O)COC(=O)c2ccc(C)o2)o1,nt,nt,nt,-11,nt
O=C(Nc1ccc2nc[nH]c2c1)c1ccco1,1,5,25,2,-8
CCOC(=O)CC(=O)c1sc2c(c1N)c(=O)[nH]c(=O)n2-c1ccc(OC)cc1,nt,nt,nt,-2,nt
CN(Cc1ccccc1)C(=O)C1CCCN(Cc2ccc(Cl)cc2)C1 (stereo not given),-1,76*,11,1,15
O=C1NN(c2ccc(F)c(Cl)c2)C(=O)/C1=C\c1cccc(OC(=O)c2cccs2)c1,-1,15,94*,13,45
O=C(CN1CCOCC1)n1c2c(c3ccccc31)CCCC2,-4,-2,10,-3,-11
CC1CCN(Cc2nc(-c3ccccc3)no2)CC1,0,76*,11,0,15
FC(F)(F)c1ccc(Cl)c(NC2=NCCCCC2)c1,nt,nt,nt,-3,nt
SMILES,Mcl-1 Bim block,14-3-3 Bad PPI,Mcl1-Noxa inh,MCL1 BIM primary,Mcl1 Bid PPI
O=C(c1ccccc1F)N1CCN(CC2CC3C=CC2C3)CC1 (stereo not given),0,81*,3,2,11
CCCCCCOC(=O)C(C#N)c1nc2ccccc2nc1N1CCCCC1 (stereo not given),3,5,-1,-5,-6
Oc1[nH]c2ccccc2c1/C=N/N1CCCCC1,0,-6,-6,0,93*
Cc1ccc(NC(=O)CC2S/C(=N/N=C3/NC(=O)CS3)NC2=O)cc1 (stereo not given),0,-16,-32,4,-62
Nc1nc(Cl)cc(Oc2ccc(Cl)cc2)n1,-2,-10,2,0,-8
O=C(CSc1cn(Cc2cccc(F)c2)c2ccccc12)NCc1ccc(F)cc1,-3,-10,4,-2,62*
CC1(C)Cc2c(c(-c3ccco3)nc3sc4c(NCCN5CCOCC5)ncnc4c23)CO1,-2,-13,63*,-2,-6
CS(=O)(=O)NCc1ccc(C(=O)NCCOc2ccccc2)cc1,2,36,34,4,91*
CCOC(=O)C1=C(C)N(CCCCCC(=O)O)C(=O)NC1c1ccccc1Cl (stereo not given),-2,11,13,9,5
COc1ccccc1N1CSC2=C(C#N)C(c3ccc(SC)cc3)CC(=O)N2C1 (stereo not given),8,-8,83*,-14,2
COc1ccc(OC)c(CNc2ccc(F)c(Cl)c2)c1,-1,79*,26,0,-9
CC1=NN(c2ccccc2)C(=O)/C1=C/C=C/c1ccccc1,-2,1,3,9,-10
COc1ccc(NS(=O)(=O)c2ccc(O)c(NC(=O)c3cc4c(C)nn(-c5ccc(F)cc5)c4s3)c2)cc1,2,3,65*,-2,7
CCS(=O)(=O)c1nn2c(N)c(/C=C3/C=CC(=O)C(OC)=C3)c(=O)nc2s1,0,-6,58*,-33,-42
CC(C)c1ccc(NS(=O)(=O)c2ccc3[nH]cc(C(=O)N4CCC(C(N)=O)CC4)c(=O)c3c2)cc1,-3,96*[fluorescence artefact?],6,5,59*
C=CCn1c(O)c(N=NC(=O)CNC(=O)/C=C/c2ccco2)c2ccccc21,-2,0,69*,29,-16
COc1ccc(-c2csc(NC(=O)/C(N=Nc3ccccc3)=C(\C)O)n2)cc1,41*,-12,9,-2,-33
C=CCn1c(SCC(=O)Nc2sc3c(c2C#N)CCC3)nnc1C1COc2ccccc2O1 (stereo not given),0,-8,30,-4,55*
C=CCC1(C(=O)NCCO)CCN(C(=O)OC(C)(C)C)CC1,nt,nt,nt,-3,nt
CC(OC(=O)Cc1ccccc1[N+](=O)[O-])C(=O)Nc1ccc(Cl)cn1 (stereo not given),nt,nt,nt,-2,nt
C/C=C\C=C/C(=O)Nc1cccc(C2=NOC3(C2)C[C@@H](C(N)=O)N(C(=O)c2ccccc2)C3)c1 (stereo not given in full),nt,1,75*,-3,21
CCOC(=O)c1ccc2c(c1)nc(SCc1cn3ccsc3n1)n2CC,0,-20,4,-6,0
Cn1c(=O)c(NC2CCCCC2)c2c3c(cccc31)C(=O)c1ccccc1-2,3,-12,-28,nt,-9
O=S(=O)(Nc1ccc(S(=O)(=O)Nc2ccccc2)cc1)c1ccccc1,-2,3,9,1,4
CC(=O)c1sc(-c2ccccn2)nc1C,-3,0,19,13,-38
SMILES,Mcl-1 Bim block,14-3-3 Bad PPI,Mcl1-Noxa inh,MCL1 BIM primary,Mcl1 Bid PPI
CC(C)(C)NCCOCCOc1ccccc1-c1ccccc1,-2,39,4,-16,56*
CN(C)c1ccc(NC(=O)c2cccc(N3C(=O)C4C5C=CC(C5)C4C3=O)c2)cc1 (stereo not given),-2,-4,80*,0,-74
Cn1c(=O)c(C(=O)CSc2nnc(Nc3ccccc3)s2)c(N)n(Cc2ccccc2)c1=O,-4,13,70*,-10,17
COc1ccc(CN2CCNC(=O)C2CC(=O)NC2CCCC2)c(C)c1C (stereo not given),nt,nt,nt,15,nt
COc1ccc(NC(=O)Cn2nnc(-c3ccccc3NC(=O)c3ccco3)n2)cc1,0,59,-40,4,66*
COc1ccc(Cn2c(=O)[nH]c3cc(C(=O)NCc4ccc5c(c4)OCO5)ccc3c2=O)cc1,2,42,9,-4,56*

# From PubChem BioAssay
